Measurements: PubChem BioAssay (NCI)
The panel holds about 79,000 compounds, 15% with a hit somewhere; the sample as a whole holds those more often. Unmarked numbers belong to inactive results. Rule as the data show it: active = growth inhibition above about 70%; inactive = the rest.

Assay: NCI Yeast Anticancer Drug Screen. Data for the sgs1 mgt1 strain (AID 161);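 also: 0% = growth of cultures given vehicle only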
Details: S. cerevisiae sgs1 mgt1 strain, at 50.0 µM, stronger effect = higher value
Protocol: Growth inhibition of yeast strains with defined genetic alterations is measured as a screen for potential anti-cancer activity. Selected strains with alterations in DNA damage repair or cell cycle control were exposed to compounds and growth inhibition was measured relative to vehicle treated controls. The strain used in this assay is sgs1 mgt1

SMILES | growth inhibition [%]
COc1cc(C)c(C(=O)/C=C/c2cc(OC)c(O)c(OC)c2)cc1O | 39.6
NC(Cc1ccc(O)cc1)C(=O)NCCS(=O)(=O)O (stereo not given) | 26.7
O=C(CCCC(=O)N/N=C/c1ccc(I)cc1)N/N=C\c1ccc(I)cc1 | 25.2
Cc1onc(-c2c(F)cccc2Cl)c1C(=O)Nc1cc2cc([N+](=O)[O-])ccc2oc1=O | 2.3
COc1ccc(C23OC2Oc2cc(OC4CCCCO4)ccc2C3=O)cc1 (stereo not given) | -6.25
COC/N=C(\NC#N)NCOC | 9.5
CCOC(=O)c1c(-c2ccccc2)n2c3c(cccc13)CC2 | -6.05
COC(=O)C1OC1c1ccncc1 (stereo not given) | 32.3
O=C(Nc1ccn(CCOC(=O)c2ccccc2)c(=O)n1)c1ccccc1 | 22.8
CC1=CC(=O)CCC1c1ccccc1 (stereo not given) | -19.8
CC(=O)[C@@]1(O)CC[C@H]2[C@@H]3C[C@H](C)C4=CC(=O)CC[C@]4(C)[C@H]3[C@@H](O)C[C@@]21C | -19.1
CCCCN=C(OC1C=CCCC1)SC (stereo not given) | -14.6
COc1ccc(C(c2c(O)c3ccccc3oc2=O)N2CCCC2)c(OC)c1 (stereo not given) | -3.25
CC1=NN(C(=O)c2ccncc2)C(=O)C1N=Nc1ccc([N+](=O)[O-])cc1Cl (stereo not given) | 21.3
O=C(Nc1ccc(C(=O)O)cc1)Nc1nccs1 | 18
Nc1cc2c(cc1Br)-c1ccc(Cl)cc1C2=O | 7.3
Cc1nc2cccc([N+](=O)[O-])c2n1CCCN(C)C | 11.9
COC1C(=O)c2ccccc2N1C(C)=O (stereo not given) | -7.6
COc1cc2nc(C(O)C(O)c3nc4cc(OC)c(OC)cc4[nH]3)[nH]c2cc1OC (stereo not given) | 19.6
CCCC(CCC)C(=O)O | -8.75

SMILES | growth inhibition [%]
CC[N+](C)(CC)CCOC(=O)c1ccccc1Oc1ccc(C)cc1 | 7.8
O=C1C(O)=C(Br)C(=O)C(O)=C1Br | 10.1
COC(=O)C(=O)C(C(=O)C(=O)Nc1cccc(OC)c1)c1nc2ccc(Cl)cc2[nH]c1=O (stereo not given) | -8.25
c1ccc(-c2cnc3cccnc3n2)cc1 | -19.2
COc1ccc2c(c1)C(=O)OCCC2 | -26.6
CC(C)(O)CCc1ccccc1 | -14.2
CCCc1nc2c([nH]1)c(=O)n(C)c(=O)n2C | 3.5
O=c1oc(-c2ccccc2)c(-c2ccccc2)o1 | 21.9
Cc1ccc(S(=O)(=O)OC2C3OC(C)(C)OC3OC2C(c2cc(O)c3c(c2O)C(=O)c2ccccc2C3=O)c2cc(O)c3c(c2O)C(=O)c2ccccc2C3=O)cc1 (stereo not given) | -11.6
O=C(CSc1nnc(-c2ccc(N=Cc3ccc(Cl)cc3)cc2)o1)Nc1ccc([N+](=O)[O-])cc1 | 14.7
CC1(C)OC2C(CO)OC(n3ccc(N)nc3=O)C2O1 (stereo not given) | 2.15
CCCCC1(O)c2ccc3ccccc3c2C(O)(CCCC)c2cccc(-c3ccccc3)c21 (stereo not given) | 10.2
Cc1ccccc1N=Cc1ccc(N(CCC#N)S(=O)(=O)c2ccccc2)cc1 | 19.9
O=c1c2c(sc3ccccc13)NCN(CCc1ccccc1)C2 | 20.9
CC(C1=CC=C2[C@@H]3CCC4CC(N(C)C)CC[C@]4(C)C3CC[C@]12C)N(C)C=O (stereo not given in full) | -16.2
CCOC(=O)Nc1cc2c(c(N)n1)N=C(CN(C)c1ccccc1)CN2 | 59.5
CCc1ccccc1NC(=O)C(=O)C(C(=O)c1ccc(OC)cc1)c1ccc(OC)cc1 (stereo not given) | 5.4
O=C(N/N=C\c1ccc(Cl)cc1)Nc1ccc2ccccc2c1 | 4.35
CN=NNc1ccccc1 | -6.45
CC(=O)NC(CCCCNC(=O)OC(C)(C)C)C(=O)O (stereo not given) | -23.2
